PubChem BioAssay
Inconclusive results are not listed. Calls of active or inactive are those of the source.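 Rule for the calls, unless noted: active = compounds killing one labelled cell type while sparing the other, by normalised counts and ratio limits, not self-fluorescent; inactive = the rest.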

Columns and labels:
[1] = differential killing of epithelial or mesenchymal cells, primary screen, imaging, PC-3E GFP, TEM4-18 mCherry, co-culture (AID 1345086); conditions: imaging cell counts, at 1 µM; for red/green cell ratio (normalised): actives lie on both sides, counts scaled to control wells, 1 = unselective;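 for all read-outs here: cells exposed to compound for 72 h before imaging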;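 for red/green cell ratio (normalised): normalised mesenchymal count divided by normalised epithelial count so high means epithelial killing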
[2] = growth inhibition of DIPG glioma cells, dose response, cell-based, SU-DIPG-XIII, MIPE4.0, CellTiter-Glo, qHTS (AID 1347061; cut-off not given, nearly all actives have AC50 up to about 37 µM;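 note: cells exposed to compound for 48 hours before readout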); conditions: SU-DIPG-XIII viability, CellTiter-Glo ATP luminescence
[3] = growth inhibition of DIPG glioma cells, dose response, cell-based, JHH-DIPG-1, MIPE4.0, CellTiter-Glo, qHTS (AID 1347062; cut-off not given, nearly all actives have AC50 up to about 27 µM;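 for AC50: cells exposed to compound for two days before readout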); conditions: JHH-DIPG-1 viability, CellTiter-Glo ATP luminescence
[4] = growth inhibition of DIPG glioma cells, dose response, cell-based, SU-DIPG-IV, MIPE4.0, CellTiter-Glo, qHTS (AID 1347063; cut-off not given, nearly all actives have AC50 up to about 30 µM;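 note: compound exposure lasted 48 hours before the viability readout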); conditions: SU-DIPG-IV viability, CellTiter-Glo ATP luminescence
[5] = growth inhibition of DIPG glioma cells, dose response, cell-based, SU-DIPG-XVII, MIPE5.0, CellTiter-Glo, qHTS (AID 1347060; cut-off not given, nearly all actives have AC50 up to about 26 µM;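 for AC50: cells exposed to compound for 48 hours before viability readout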); conditions: SU-DIPG-XVII viability, CellTiter-Glo ATP luminescence
[6] = growth inhibition of DIPG glioma cells, dose response, cell-based, SU-DIPG-XIII, MIPE5.0, CellTiter-Glo, qHTS (AID 1347064; cut-off not given, nearly all actives have AC50 up to about 23 µM); conditions: SU-DIPG-XIII viability, CellTiter-Glo ATP luminescence
[7] = measured here: epithelial PC-3E GFP cell survival
[8] = measured here: mesenchymal TEM4-18 mCherry cell survival

Cc1ccccc1N1C(=O)c2cc(S(N)(=O)=O)c(Cl)cc2NC1C (stereo not drawn)
red/green cell ratio (normalised) [1]: 1.25 (inactive) | normalised cell number [1, 7]: 1.15 | normalised cell number [1, 8]: 1.44 | outcome [2]: inactive | outcome [3]: inactive | outcome [4]: inactive

CCCc1cc(C(N)=S)ccn1
red/green cell ratio (normalised) [1]: 0.84 (inactive) | normalised cell number [1, 7]: 1.14 | normalised cell number [1, 8]: 0.96 | outcome [5]: inactive | outcome [3]: inactive | outcome [6]: inactive

NC(=O)N/N=C/c1ccc([N+](=O)[O-])o1
red/green cell ratio (normalised) [1]: 1.13 (inactive) | normalised cell number [1, 7]: 0.55 | normalised cell number [1, 8]: 0.62 | outcome [2]: inactive

Cn1c(=O)c2c(ncn2C)n(C)c1=O
red/green cell ratio (normalised) [1]: 0.97 (inactive) | normalised cell number [1, 7]: 1.17 | normalised cell number [1, 8]: 1.14 | outcome [2]: inactive | outcome [3]: inactive | outcome [6]: inactive

Cc1nnc(NS(=O)(=O)c2ccc(N)cc2)s1
red/green cell ratio (normalised) [1]: 1.39 (inactive) | normalised cell number [1, 7]: 0.96 | normalised cell number [1, 8]: 1.33 | AC50 [2]: 20900 nM (active) | AC50 [3]: 1320 nM (active) | outcome [6]: inactive

CCC1(C)CC(=O)NC1=O (stereo not drawn)
red/green cell ratio (normalised) [1]: 1.22 (inactive) | normalised cell number [1, 7]: 1.07 | normalised cell number [1, 8]: 1.31 | outcome [2]: inactive | outcome [3]: inactive | outcome [4]: inactive | outcome [6]: inactive

Nc1ncnc2c1ncn2[C@@H]1O[C@H](CO)[C@@H](O)[C@H]1O
red/green cell ratio (normalised) [1]: 1.15 (inactive) | normalised cell number [1, 7]: 0.81 | normalised cell number [1, 8]: 0.94 | AC50 [2]: 18700 nM (active) | AC50 [3]: 935 nM (active)

COC(=O)Nc1nc2ccc(Sc3ccccc3)cc2[nH]1
red/green cell ratio (normalised) [1]: 1.07 (inactive) | normalised cell number [1, 7]: 0.25 | normalised cell number [1, 8]: 0.26 | AC50 [5]: 934 nM (active) | AC50 [4]: 2640 nM (active)

O=C(O)c1cccnc1Nc1cccc(C(F)(F)F)c1
red/green cell ratio (normalised) [1]: 0.93 (inactive) | normalised cell number [1, 7]: 1.08 | normalised cell number [1, 8]: 1 | outcome [2]: inactive | outcome [3]: inactive | outcome [4]: inactive

O=C(NC(Cc1cc(=O)[nH]c2ccccc12)C(=O)O)c1ccc(Cl)cc1 (stereo not drawn)
red/green cell ratio (normalised) [1]: 1.12 (inactive) | normalised cell number [1, 7]: 0.89 | normalised cell number [1, 8]: 0.99 | outcome [5]: inactive | outcome [3]: inactive | outcome [4]: inactive | outcome [6]: inactive
